From PubChem BioAssay (Tox21)
Records with an inconclusive call do not appear. Calls of active or inactive are those of the source. Unless noted, the call rests on the fitted dose curve; in most records, active means well fitted curve in the direction sought with a large enough effect in the repeat runs; inconclusive means weak or mixed curves; inactive means no such curve, though single readings can be large; an effect the other way counts as inactive or inconclusive.

What was measured:
[1] = qHTS assay to identify small molecule antagonists of the estrogen related receptor (ERR) signaling pathway - cell viability counter screen (AID 1224818);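 further: viability measured after 17.5 h of compound exposure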
How it was run: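 Cells carrying the ERR pathway reporter were seeded and incubated for 6 hours before compound addition. After a 17.5-hour exposure at 37 C, live-cell protease activity was measured by CellTiter-Fluor fluorescence following 30 minutes of incubation.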

[2] = qHTS assay to identify small molecule antagonists of the estrogen related receptor (ERR) signaling pathway (AID 1224819; further: nearly all actives have a fitted effect of over 50% in size)
How it was run: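 Compounds dissolved in DMSO were pin-transferred onto ERR cells that had been plated 6 h earlier, and cells were then incubated 18 h at 37 C; signal was luciferase luminescence via One-Glo.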

[3] = qHTS assay to identify small molecule agonists of the estrogen related receptor (ERR) signaling pathway (AID 1224820)
How it was run: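 Quantitative HTS of the LOPAC library used NTP ERR reporter cells treated 18 h at 37 C. Signal is luminescence after One-Glo addition and a 30 min room-temperature incubation.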

[4] = test system: estrogen-related receptor alpha (ERRalpha) with PGC-1alpha coactivator, human; test: qHTS assay to identify small molecule antagonists of the estrogen related receptor signaling pathway with the pleiotropic PPARgamma coactivator (PGC) (AID 1224821; calls by dose curve; further: nearly all actives have a fitted effect of over 50% in size)
How it was run: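 Quantitative HTS for antagonism: PGC/ERR cells received compounds after 6 h attachment and were incubated 18 h at 37 C, with luminescence (One-Glo) as the endpoint.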

[5] = qHTS assay to identify small molecule antagonists of the estrogen related receptor signaling pathway with the pleiotropic PPARgamma coactivator (PGC) cell viability counter screen (AID 1224822;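 further: viability read after 17.5 h compound exposure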)
How it was run: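 Seed PGC/ERR cells (2,000/well); incubate 6 h at 37 C/5% CO2; pin-transfer compounds in DMSO; incubate 17.5 h at 37 C; add CellTiter-Fluor; after 30 min read fluorescence.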

[6] = qHTS assay to identify small molecule agonists of the estrogen related receptor signaling pathway with the pleiotropic PPARgamma coactivator (PGC) (AID 1224823)
How it was run: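 Cell-based luciferase assay in the NTP-supplied PGC/ERR line, 2,000 cells/well; 18 h compound exposure at 37 C, luminescence after One-Glo.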

Measured: Potency
Potency means the concentration at half of the fitted maximal effect.

O=C(O)C1CCNCC1
inactive: all assays above

CN[C@H](CC(C)C)C(=O)N[C@H]1C(=O)N[C@@H](CC(N)=O)C(=O)N[C@H]2C(=O)N[C@H]3C(=O)N[C@H](C(=O)N[C@H](C(=O)O)c4cc(O)cc(O)c4-c4cc3ccc4O)[C@H](O)c3ccc(c(Cl)c3)Oc3cc2cc(c3O[C@@H]2O[C@H](CO)[C@@H](O)[C@H](O)[C@H]2O[C@H]2C[C@](C)(N)[C@H](O)[C@H](C)O2)Oc2ccc(cc2Cl)[C@H]1O
inactive: all assays above

O=C1NC(=O)C(c2ccccc2[N+](=O)[O-])=C1Nc1ccc(O)c(Cl)c1
inactive: all assays above

CCOC(=O)C1=C(O)C(=O)N(Cc2ccccc2)C1
inactive: all assays above

NCCCCC(=O)O
inactive: all assays above

COc1ccc(C(=O)NCc2cccnc2)cc1C(=O)NCc1cccnc1
inactive: all assays above

NCCCNCCCCNCCCN
inactive: all assays above

O=C(O)CCC/C=C\C[C@@H]1[C@@H](/C=C/[C@H](O)C2Cc3ccccc3C2)[C@@H](F)C[C@@H]1O
inactive: all assays above

O=c1cc(-c2ccccc2)[nH]c2nc(Cl)ccc12
inactive: all assays above

CCCCCCCCCCCCCCCC(=O)OC(CC(=O)O)C[N+](C)(C)C (stereo not given)
inactive: all assays above

COc1ccccc1N1CCN(CCCCN2C(=O)c3ccccc3C2=O)CC1
inactive: all assays above

C=C1C[C@@]23CC[C@H]4[C@@](C)(CCC[C@@]4(C)C(=O)O)[C@@H]2CC[C@]1(O)C3
inactive: all assays above

NC[C@H]1O[C@@H](n2cnc3c(N)ncnc32)[C@H](O)[C@@H]1O
inactive: all assays above

NC(=O)CNCCC(c1ccccc1)c1ccccc1
inactive: all assays above

C=CC[C@H](N)C(=O)O
inactive: all assays above

O=c1[nH]c2cc(Cl)ccc2c(O)c1-c1ccc(Oc2ccccc2)cc1
inactive: all assays above

CC[C@H](C)C(=O)O[C@H]1CCC=C2C=C[C@H](C)[C@H](CC[C@@H]3C[C@@H](O)CC(=O)O3)[C@H]21
active: [3] 3.48 µM
inactive: all other assays above

O=S(=O)(c1cccc2c(I)cccc12)N1CCCNCC1
inactive: all assays above

C#CCn1c(=O)c2c(ncn2C)n(C)c1=O
inactive: all assays above

CCCC(CCC)C(=O)OC1CC2CCC(C1)[N+]2(C)C (stereo not given)
inactive: all assays above

O=C(O)C1CN(CCCP(=O)(O)O)CCN1 (stereo not given)
inactive: all assays above

CNCCNS(=O)(=O)c1cccc2cnccc12
active: [2] 21.1 µM | [4] 9.08 µM
inactive: all other assays above

CC(C)NC[C@@H](O)c1ccc(O)c(O)c1
inactive: all assays above

O=[N+]([O-])c1cccc2cn[nH]c12
inactive: all assays above

N=C(N)SCCN
inactive: all assays above

O=C(O)/C(=C/c1c(C(=O)O)[nH]c2cc(Cl)cc(Cl)c12)c1ccccc1
inactive: all assays above

N[C@@H](CCC(=O)N[C@H](CSN=O)C(=O)NCC(=O)O)C(=O)O
inactive: all assays above

O=c1[nH]c(=O)c2nc3ccccc3nc2[nH]1
inactive: all assays above

Oc1ccc(Cn2cc[nH]c2=S)cc1
inactive: all assays above

CCN(CC)CCCCNc1ncc2cc(-c3c(Cl)cccc3Cl)c(NC(=O)NC(C)(C)C)nc2n1
active: [1] 22 µM | [2] 2.37 µM | [5] 13.3 µM
inactive: [3] | [4] | [6]

CCCCOc1cc(CC2CNC(=O)N2)ccc1OC (stereo not given)
inactive: all assays above

Nc1ncnc2n[nH]c(Nc3ccc(F)cc3)c12
active: [6] 22.8 µM
inactive: all other assays above

N[C@@H](Cc1ccc(O)c(I)c1)C(=O)O
inactive: all assays above

Cc1nc2c(OCc3ccccc3)cccn2c1CC#N
inactive: all assays above

N[C@@H](CCCC(=O)O)C(=O)O
inactive: all assays above

O=C(N[C@@H](Cc1ccccc1)C(=O)CCl)OCc1ccccc1
inactive: [3] | [6]
active: [1] 19.6 µM | [2] 21.1 µM | [4] 16.8 µM | [5] 16.8 µM

Nc1ncnc2c1ncn2C1CCCO1 (stereo not given)
inactive: all assays above

CCN1C(=O)C=CC1=O
inactive: all assays above

O=[N+]([O-])c1ccc(CSc2ncnc3c2ncn3[C@@H]2O[C@H](CO)C(O)[C@H]2O)cc1 (stereo not given in full)
inactive: all assays above

CC1(C)CCC=[N+]1[O-]
inactive: all assays above

N[C@@H](Cn1ccc(=O)c(O)c1)C(=O)O
inactive: all assays above

CC1=C(C(=O)O)N2C(=O)[C@@H](NC(=O)C(N)c3ccccc3)[C@H]2SC1 (stereo not given in full)
inactive: all assays above

CC(=O)/C(C)=N/O
inactive: all assays above

CC(C)[C@@H]1CC[C@@H](C)C[C@@H]1P(=O)(c1ccccc1)c1ccccc1
inactive: all assays above

OC[C@H]1O[C@@H](n2cnc3c(NC4CCCCC4)ncnc32)[C@H](O)[C@@H]1O
active: [6] 8.74 µM
inactive: all other assays above

Nc1nc(Cl)nc2c1ncn2[C@@H]1O[C@H](CO)C(O)[C@H]1O (stereo not given in full)
active: [6] 1.23 µM
inactive: all other assays above

CCCCCCCCCCCCCCSCC(=O)O
inactive: all assays above

O=c1[nH]c2cc([N+](=O)[O-])c([N+](=O)[O-])cc2[nH]c1=O
inactive: all assays above

CC1CCN=C(N)S1 (stereo not given)
inactive: all assays above

COc1ccccc1N1CCN(CCCNc2c(C)c(=O)n(C)c(=O)n2C)CC1
inactive: all assays above

COc1cc(CC(=O)O)ccc1O
inactive: all assays above

Nc1ncnc2c1ncn2[C@@H]1O[C@H](COP(=O)(O)OP(=O)(O)OP(=O)(O)OP(=O)(O)OC[C@@H]2O[C@H](n3cnc4c(N)ncnc43)[C@@H](O)C2O)C(O)[C@H]1O (stereo not given in full)
active: [6] 15 µM
inactive: all other assays above

O=C(O)c1cc(=O)c2ccccc2[nH]1
inactive: all assays above

Nn1nnc2ccccc21
inactive: all assays above

COc1ccccc1CN[C@@H]1CCCN[C@@H]1c1ccccc1
inactive: all assays above

OC[C@H]1NC[C@@H](O)[C@@H]1O
inactive: all assays above

NCCNS(=O)(=O)c1cccc2c(Cl)cccc12
inactive: all assays above

CS(=O)(=O)c1ccc(-n2nc(C(F)(F)F)cc2-c2ccc(F)cc2)cc1
inactive: all assays above

NC(=S)c1ccc[n+]([C@@H]2O[C@@H](COP(=O)([O-])OP(=O)(O)OC[C@H]3O[C@@H](n4cnc5c(N)ncnc54)[C@H](OP(=O)(O)O)C3O)C(O)C2O)c1 (stereo not given in full)
active: [6] 18.8 µM
inactive: all other assays above

Oc1ccc(C2CNCc3sccc32)cc1O (stereo not given)
inactive: all assays above
